Experimental data from PubChem BioAssay AID488854 (National Center for Advancing Translational Sciences (NCATS), 2010).
Where “and” joins values, the source holds several entries; their conditions need not be identical. Equal entries are not always repeated. Results filed as inconclusive are left out. Unmarked numbers belong to inactive results. Calls of active or inactive are those of the source. Calls follow the shape of the dose curve; as a rule, active = well fitted activation curve with a large enough effect; inconclusive = small, poorly fitted or top-dose-only effect; inactive = no such curve, though single readings can be large or run the other way.

Target: Lysosomal acid glucosylceramidase (Homo sapiens) (UniProt P04062)
Sequence (P04062 whole entry N409S): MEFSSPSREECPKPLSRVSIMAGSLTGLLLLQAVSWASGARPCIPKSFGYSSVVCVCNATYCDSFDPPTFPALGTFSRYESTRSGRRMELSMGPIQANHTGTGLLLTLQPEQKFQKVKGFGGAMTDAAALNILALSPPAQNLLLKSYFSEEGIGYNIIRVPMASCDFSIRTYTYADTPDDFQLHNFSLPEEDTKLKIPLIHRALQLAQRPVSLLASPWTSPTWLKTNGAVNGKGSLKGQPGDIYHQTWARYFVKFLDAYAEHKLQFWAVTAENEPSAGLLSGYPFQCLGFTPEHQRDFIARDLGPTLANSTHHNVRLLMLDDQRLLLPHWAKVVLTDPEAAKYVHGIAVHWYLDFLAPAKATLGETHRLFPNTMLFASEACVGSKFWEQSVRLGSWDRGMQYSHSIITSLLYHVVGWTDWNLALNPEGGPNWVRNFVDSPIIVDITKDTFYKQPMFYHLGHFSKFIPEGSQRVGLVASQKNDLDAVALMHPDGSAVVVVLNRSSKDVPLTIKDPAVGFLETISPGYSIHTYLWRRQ
Experiment: qHTS Assay for Inhibitors and Activators of N370S glucocerebrosidase as a Potential Chaperone Treatment of Gaucher Disease: Confirmation for Probe SAR
Conditions: N370S GC spleen homogenate, 4MU-glucoside fluorescence; series mostly up to 57.5 µM; activity change, positive = activation: at the top concentration
Excerpt: NIH Chemical Genomics Center [NCGC] NIH Molecular Libraries Probe Production Centers Network [MLPCN] MLPCN Grant: MH086442-01 Assay Submitter (PI): Wei Zheng Glucocerebrosidase (GC) catalyzes the hydrolysis of beta-glucocerebroside to glucose and ceramide in lysosomes. Mutations in the glucocerebrosidase gene result in Gaucher disease, an autosomal recessive lysosomal storage disorder. Many of the mutations encountered in patients with Gaucher disease are missense alterations that may cause misfolding, decreased stability and/or mistrafficking of this lysosomal protein. […] These inhibitors include iminosugar analogs and three non-iminosugar inhibitors identified from a previous HTS of 62,000 compounds with the wild type recombinant enzyme. However, the enhancement of enzyme activity by the chaperone action of an enzyme inhibitor must be balanced against the direct inhibition of the enzyme. An enzyme activator could also function as a chaperone by binding to the enzyme and helping to correct its misfolding and mistrafficking. While activators for GC have not yet been identified, they may have better therapeutic potential than inhibitors. Therefore the discovery and development of chemical activators may provide a new strategy for the chaperone therapy. We have optimized a new assay using N370S mutant GC derived from the spleen of a Gaucher patient. […] In addition, the MLPCN compound library has expanded, which increases the chance of finding new and better probes.
NCGC Assay Protocol Summary: This is a fluorogenic enzyme assay with 4-methylumbelliferyl-beta-D-glucopyranoside as the substrate and N370S glucocerebrosidase from human spleen homogenate as the enzyme preparation. Upon the hydrolysis of this fluorogenic substrate, the resulting product, […] which can be detected by a standard fluorescence plate reader. Data were normalized to the controls for basal activity (without enzyme) and 100% activity (with enzyme). The AC50 values were determined from concentration-response data modeled with the standard Hill equation. Assay buffer: 50 mM citric acid (titrated with potassium phosphate to pH 5.0), 100 mM potassium chloride, 10 mM sodium chloride, 1 mM magnesium chloride, 0.01% Tween-20. 1536-well assay protocol: (1) Add 2 ul/well of spleen homogenate (27 ug final) (2) Add 23 nL compounds in DMSO solution. The final titration was 0.5 nM to 58 uM. (3) Add 2 ul of substrate (1 mM final) (4) Incubate at 37C for 40 min. (5) Add 2 ul stop solution (1M NaOH and 1M Glycine mixture, pH 10) (6) Detect the assay plate in a ViewLux plate reader (PerkinElmer) with Ex=365 nm and Em=440nm. Keywords: Glucocerebrosidase, beta-glucosidase, Gaucher Disease, pharmacological chaperone, chaperone therapy, high throughput screening, glucocerebrosidase inhibitor, MLSMR, MLSCN, NIH Roadmap, qHTS and NCGC

Q: How did the Potency turn out when `Cc1cc(C)n2ncc(C(=O)Nc3ccc4c(c3)CCC4)c2n1` was run?
A: Its Potency is 3.26 µM (active).

Q: How did the Potency turn out when `O=C(NC1CCCCC1)c1cnn2c1NC(=C1CC1)C=C2C(F)F` was run?
A: The Potency was 12.6 µM (active).

Q: Which “activity change, positive = activation” value does the source give for `CCCCN(CCCNC(=S)NCCCc1cnc[nH]1)c1ccc(Br)cn1` here?
A: The value was -105%.

Q: `CNC(=O)c1cnn2c(C)cc(C)nc12` was tested. Which “activity change, positive = activation” value did it give?
A: Its value is 21.2%.

Q: `Cc1cc(C)n2ncc(C(=O)Nc3ccc(C)c(C)c3)c2n1` was tested. Which Potency did it give?
A: The Potency was 1.46 µM (active).

Q: With `Cc1cc(C)n2ncc(C(=O)Nc3cc(Cl)cc(Cl)c3)c2n1` as the compound, how does the Potency read?
A: The Potency was 25.9 µM (active).

Q: With `Cc1cc(C)n2ncc(C(=O)NC3CCC(C(C)(C)C)CC3)c2n1` (stereo not given) as the compound, how does the Potency read?
A: The Potency was 8.19 µM (active) and 1.63 µM (active).

Q: For `Cc1cc(C)n2ncc(C(=O)N3CCCC3)c2n1`, which “activity change, positive = activation” value is on record?
A: Its value is 2.99%.

Q: How did the “activity change, positive = activation” value turn out when `OC[C@H]1CNC[C@@H](O)[C@@H]1O` was run?
A: Its value is -96.6%.

Q: How did the Potency turn out when `COc1ccc(NC(=O)c2cnn3c(C)cc(C)nc23)cc1Cl` was run?
A: The Potency was 2.06 µM (active).

Q: Which Potency does the source give for `COc1ccc(NC(=O)c2cnn3c(C)cc(C)nc23)cc1` here?
A: Its Potency is 6.51 µM (active).

Q: How did the Potency turn out when `Cc1cc(C)n2ncc(C(=O)Nc3ccccc3C)c2n1` was run?
A: Its Potency is 16.3 µM (active).

Q: For `Cc1ccc(NC(=O)c2cnn3c(C)cc(C)nc23)c(C)c1`, which Potency is on record?
A: Its Potency is 10.3 µM (active).

Q: How did the Potency turn out when `Cc1cc(C)n2ncc(C(=O)Nc3ccc(Br)cc3)c2n1` was run?
A: The Potency was 2.31 µM (active).

Q: Which Potency does the source give for `C=C1C=C(C(F)F)n2ncc(C(=O)Nc3ccc(C(C)CC)cc3)c2N1` (stereo not given) here?
A: Its Potency is 2.51 µM (active).

Q: How did the Potency turn out when `CCc1ccc(NC(=O)c2cnn3c(C)cc(-c4ccccc4)nc23)cc1` was run?
A: The Potency was 13 µM (active).

Q: With `CC(=O)c1cccc(NC(=O)c2cnn3c(C)cc(C)nc23)c1` as the compound, how does the Potency read?
A: Its Potency is 25.9 µM (active).

Q: Which Potency does the source give for `C#Cc1ccc(NC(=O)c2cnn3c(C)cc(C)nc23)cc1` here?
A: The Potency was 0.366 µM (active).

Q: For `O=C(Nc1ccccc1Sc1ccccc1)c1cnn2c1NC(=C1CC1)C=C2C(F)(F)F`, which Potency is on record?
A: Its Potency is 14.1 µM (active).

Q: For `CC(=O)Nc1ccc(NC(=O)c2cnn3c(C)cc(C)nc23)cc1`, which “activity change, positive = activation” value is on record?
A: The value was -1.46%.

Q: How did the Potency turn out when `Cc1cc(C)n2ncc(C(=O)Nc3ccc(C(F)(F)F)cc3)c2n1` was run?
A: The Potency was 2.06 µM (active).

Q: Which “activity change, positive = activation” value does the source give for `Cc1cc(C)n2ncc(C(=O)Nc3ccc(S(C)(=O)=O)cc3)c2n1` here?
A: The value was 6.77%.

Q: For `Cc1cc(C)n2ncc(C(=O)Nc3ccccc3Sc3ccccc3)c2n1`, which Potency is on record?
A: Its Potency is 18.3 µM (active).

Q: Which “activity change, positive = activation” value does the source give for `Cc1cc(C)n2ncc(C(=O)Nc3cccc(C#N)c3)c2n1` here?
A: Its value is 5.97% [at 19 µM].

Q: `Cc1cc(C)n2ncc(C(=O)Nc3ccc4c(c3)OCO4)c2n1` was tested. Which Potency did it give?
A: Its Potency is 6.51 µM (active).

Q: Which “activity change, positive = activation” value does the source give for `Cc1cc(-c2ccccc2)n2ncc(C(=O)Nc3ccc(Cl)c(Cl)c3)c2n1` here?
A: The value was 26.4%.

Q: `Cc1cc(C)n2ncc(C(=O)Nc3ccncc3)c2n1` was tested. Which “activity change, positive = activation” value did it give?
A: Its value is -4.5%.

Q: Which Potency does the source give for `Cc1cc(C)n2ncc(C(=O)Nc3ccc4c(c3)OCCO4)c2n1` here?
A: The Potency was 5.8 µM (active).

Q: For `COc1ccc(NC(=O)c2cnn3c(C)cc(C)nc23)cc1F`, which Potency is on record?
A: Its Potency is 0.819 µM (active).

Q: How did the Potency turn out when `Cc1cc(C)n2ncc(C(=O)NCC(C)C)c2n1` was run?
A: The Potency was 25.9 µM (active).

Q: For `Cc1cc(C)n2ncc(C(=O)NCc3ccco3)c2n1`, which Potency is on record?
A: Its Potency is 41.1 µM (active).

Q: `Cc1cc(-c2ccccc2)nc2c(C(=O)Nc3ccc4c(c3)CCC4)cnn12` was tested. Which Potency did it give?
A: Its Potency is 8.19 µM (active).

Q: For `CCc1ccc(NC(=O)c2cnn3c(C)cc(C)nc23)cc1`, which Potency is on record?
A: The Potency was 4.11 µM (active).

Q: For `Cc1cc(C)n2ncc(C(=O)NCc3ccccc3)c2n1`, which Potency is on record?
A: The Potency was 32.6 µM (active).

Q: Which Potency does the source give for `O=C(Nc1ccc2c(c1)CCC2)c1cnn2c1NC(=C1CC1)C=C2C(F)F` here?
A: Its Potency is 3.98 µM (active).

Q: For `Cc1ccc(NC(=O)c2cnn3c(C)cc(C)nc23)cc1`, which Potency is on record?
A: The Potency was 3.26 µM (active).

Q: How did the “activity change, positive = activation” value turn out when `Cc1cc(-c2ccccc2)n2ncc(C(=O)Nc3ccccc3Sc3ccccc3)c2n1` was run?
A: The value was 5.28%.

Q: For `Cc1cc(C)n2ncc(C(=O)Nc3ccccc3)c2n1`, which Potency is on record?
A: Its Potency is 5.17 µM (active).

Q: How did the Potency turn out when `Cc1cc(C)n2ncc(C(=O)NC3CCCCC3)c2n1` was run?
A: The Potency was 13 µM (active).

Q: `CC(=O)Nc1ccccc1NC(=O)c1cnn2c(C)cc(C)nc12` was tested. Which “activity change, positive = activation” value did it give?
A: Its value is 22.1%.
